# PubChem BioAssay AID743386 (Vanderbilt Specialized Chemistry Center, 2014)
# Target: Metabotropic glutamate receptor 7 (Rattus norvegicus) (UniProt P35400)
# Experiment: glutamate curve shift by mGlu7 potentiators, cell-based, rat, GIRK per title (AID 743386)
# Settings: rat mGlu7/Ga15, glutamate CRC shift, calcium; glutamate EC50 left shift; at 10 µM; stronger effect = higher value
# Sequence of Metabotropic glutamate receptor 7 (Rattus norvegicus) (P35400 whole entry, looked up): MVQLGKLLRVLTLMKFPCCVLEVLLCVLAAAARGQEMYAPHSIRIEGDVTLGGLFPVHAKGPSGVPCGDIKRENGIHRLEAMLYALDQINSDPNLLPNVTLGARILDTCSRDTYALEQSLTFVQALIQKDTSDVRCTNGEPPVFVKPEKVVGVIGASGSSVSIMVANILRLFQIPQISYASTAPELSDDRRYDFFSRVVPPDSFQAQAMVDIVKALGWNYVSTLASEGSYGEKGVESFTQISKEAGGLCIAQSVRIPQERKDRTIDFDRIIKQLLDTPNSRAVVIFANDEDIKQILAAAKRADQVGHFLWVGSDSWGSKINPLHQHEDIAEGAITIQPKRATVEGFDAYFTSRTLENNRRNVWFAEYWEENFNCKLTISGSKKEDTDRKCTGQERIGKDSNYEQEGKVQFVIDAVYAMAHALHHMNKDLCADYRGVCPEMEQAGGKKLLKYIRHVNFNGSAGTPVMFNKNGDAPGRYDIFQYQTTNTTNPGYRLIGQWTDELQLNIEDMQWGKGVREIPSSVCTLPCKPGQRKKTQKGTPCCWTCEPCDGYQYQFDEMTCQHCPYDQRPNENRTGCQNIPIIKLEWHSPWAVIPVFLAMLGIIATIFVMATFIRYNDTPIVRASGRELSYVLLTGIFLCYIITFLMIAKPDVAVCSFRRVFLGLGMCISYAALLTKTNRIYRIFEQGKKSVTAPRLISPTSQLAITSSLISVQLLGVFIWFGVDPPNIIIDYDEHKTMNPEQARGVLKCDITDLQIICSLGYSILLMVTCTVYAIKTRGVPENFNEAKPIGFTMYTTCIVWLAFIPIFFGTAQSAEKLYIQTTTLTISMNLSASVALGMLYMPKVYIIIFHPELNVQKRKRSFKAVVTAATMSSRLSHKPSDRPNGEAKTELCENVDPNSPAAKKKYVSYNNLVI
structure (smiles),measurement,value
COC(=O)c1ccc(-n2c(C)cc(C(=O)CSc3ccc(NC(C)=O)cc3)c2C)cc1,fold shift,4.91
